From PubChem BioAssay
AmpC inh detg: inhibitors of E. coli AmpC beta-lactamase with detergent. AmpC hydrolysis of nitrocefin, absorbance 480 nm, 0.01% Triton. Potency, µM (series often up to 114 µM), inactives show top-dose activity change, negative = inhibition, hits mostly inhibitors. 0.041% of 370,000 active. AID 485294;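 further: 0% = no-compound wells and -100% = no-enzyme wells; nearly all actives have a fitted effect of over 25% in size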
Target sequence (P00811 whole entry, looked up): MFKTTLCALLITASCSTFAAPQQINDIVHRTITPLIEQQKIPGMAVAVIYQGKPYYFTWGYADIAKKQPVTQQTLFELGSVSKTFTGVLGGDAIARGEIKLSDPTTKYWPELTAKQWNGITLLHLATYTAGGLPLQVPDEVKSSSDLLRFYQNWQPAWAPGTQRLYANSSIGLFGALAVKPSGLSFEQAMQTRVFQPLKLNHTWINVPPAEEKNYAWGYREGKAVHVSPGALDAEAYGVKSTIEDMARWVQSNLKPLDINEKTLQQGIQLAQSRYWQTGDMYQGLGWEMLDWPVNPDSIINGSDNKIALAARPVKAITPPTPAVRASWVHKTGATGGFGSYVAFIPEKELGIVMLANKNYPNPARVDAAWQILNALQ
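AmpC (5.3 nM in the dispensed reagent) in 20 mM phosphate pH 7.0 with 0.01% (detergent screen) or 0.0001% Triton X-100 was preincubated with compounds for 15 min at room temperature. Nitrocefin was then added from an 800 uM solution, and hydrolysis was followed at 480 nm.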
AmpC no deterg: blocks E. coli AmpC beta-lactamase in detergent-free assay; AmpC nitrocefin hydrolysis, absorbance 480 nm, 0.0001% Triton; Potency, µM (series often up to 57.1 µM), without a hit: at the highest dose activity change, negative = inhibition, most hits filed as inhibitors; 0.52% of 330,000 active; P00811;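 further: plate controls were no compound for no effect and no enzyme for full effect; nearly all actives have a fitted effect of over 20% in size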
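20 mM phosphate pH 7.0 + 0.01% (detergent screen) or 0.0001% Triton X-100; 5.3 nM AmpC reagent; cpd preinc 15 min RT; nitrocefin (800 uM stock) to start; A480 q20 s × 4 min; Activity was normalised to no-enzyme and no-compound control wells.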
Sm TGR inh: S. mansoni TGR enzyme inhibition | Q962Y6 | purified TGR, DTNB reduction, TNB absorbance 405 nm | Potency, µM (titrated, usually from 114 µM), for the others: at the top dose activity change, negative = inhibition, most hits filed as inhibitors | 3% of 360,000 active | AID 485364; further: nearly all actives have a fitted effect of over 60% in size
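First, TGR (20 nM dispensed) and NADPH were mixed with compound. Second, a 15 min room-temperature incubation followed. Third, further NADPH and then DTNB were added to start the reaction. Finally, TNB absorbance was monitored kinetically.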
FBPA Giardia inh: Giardia lamblia aldolase inhibition | A8B2U2 | purified Giardia FBPA | Potency, µM (titrated, usually from 59.6 µM), for inactives: at the highest dose activity, negative = inhibition, most hits filed as inhibitors | 0.71% of 290,000 active; further: nearly all actives have a fitted effect of over 55% in size
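Giardia FBPA (40 nM reagent) was preincubated 10 min at RT with compound (up to 57.5 uM final), then substrate plus GAPDH/TPI/NAD/arsenate coupling system with diaphorase/resazurin was added; resorufin fluorescence (525/598 nm) was read after 20 min.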
An asterisk follows results filed as active; ? = inconclusive; / = no result given. In the library only some 3.6% were active in any assay of this set; here they are far more common. The call rests on the fitted dose curve; in most records, active means well fitted curve in the direction sought with a large enough effect; inconclusive means small, poorly fitted or top-dose-only effect, or another doubt; inactive means no such curve, though single readings can be large; an effect the other way counts as inactive or inconclusive. Unless noted, on the % scale 0 is the no-effect control and ±100 the full control effect; potency means the concentration at half of the fitted maximal effect.

SMILES	AmpC inh detg	AmpC no deterg	Sm TGR inh	FBPA Giardia inh
CCOc1c(Br)cc(/C=C2\N=C(C)OC2=O)cc1Br	-13.5%	-25.4%	?	5.8%
COc1ccc(C2CC(c3cccs3)=NN2C(=O)CCl)cc1OC (configuration not stated)	?	27.7%	4.47µM*	-1.9%
O=C1OCCC1N(C(=O)C1CC1)c1cccc(Cl)c1 (configuration not stated)	/	/	/	7.0%
CCc1nnc2c(N3CCN(c4cccc(C)c4)C(C)C3)nc3ccccc3n12 (configuration not stated)	27.8%	/	-1.4%	/
CCOc1ccc(C(c2c(O)cc(C)n(CCOC)c2=O)N2CCN(c3ccccc3F)CC2)cc1 (configuration not stated)	9.6%	/	10µM*	/
COc1ccc(-c2ccc(/C=N/NC(=O)Cc3nnc(N)s3)o2)cc1Cl	-9.2%	-36.9%	56.2µM*	-15.0%
Cc1ccccc1Nc1nc(CSc2nnc(-c3ccoc3C)n2C)cs1	-11.2%	-10.9%	35.5µM*	-1.2%
O=C(c1ccc(Br)cc1)C(CN1CCOCC1)c1ccccc1 (configuration not stated)	-5.1%	-25.7%	3.55µM*	-9.9%
CCOC(=O)c1c(-c2ccc(C)o2)csc1NC(=O)CN(C)CC(=O)Nc1ccc(C)cc1	-13.7%	11.1%	?	-13.3%
COc1ccc(CCCn2ncc3c2nc(N)n2nc(-c4ccco4)nc32)cc1	/	/	/	-4.3%
O=C(NNC(=O)c1ccc([N+](=O)[O-])cc1C(=O)O)c1ccncc1	-10.0%	-21.0%	-21.4%	-11.4%
CC(=O)N=c1c(C#N)cc2c(=O)n3cccc(C)c3nc2n1Cc1ccco1	2.2%	-29.0%	28.2µM*	-1.0%
Cc1occc1C(=O)NCc1cccc(CNC(=O)c2ccoc2C)c1	-17.1%	-29.3%	39.8µM*	3.1%
COCCn1nnnc1C(c1ccc2ncccc2c1)N1CCN(c2ccccc2F)CC1 (configuration not stated)	-4.1%	60.3%	1.1%	-10.4%
COc1ccc(-c2nc(CS(=O)CC(=O)NC(C)CCc3ccccc3)c(C)o2)cc1OC (configuration not stated)	-5.5%	145.4%	31.6µM*	-3.7%
O=P(Nc1c(Cl)cccc1Cl)(c1ccccc1)c1nc2c(s1)CCCC2 (configuration not stated)	-2.8%	-15.2%	-14.7%	/
Cc1cc(=S)cc(C)n1CCCn1ccnc1	?	-6.0%	11.2µM*	?
CCCSc1ccccc1C(=O)N1CCN(C(=O)c2ccco2)CC1	0.4%	39.5%	-18.2%	/
CCOC(=O)/C(=C/c1ccc(N2CCC(c3ccccc3)=N2)cc1)C(C)=O	-15.1%	-10.2%	-35.5%	-1.1%
O=C(O)CC(CNS(=O)(=O)c1ccccc1)c1ccccc1 (configuration not stated)	?	2.51µM*	8.2%	2.1%
CCCN1C(=O)SC(CC(=O)Nc2ccccc2C)C1=O (configuration not stated)	-4.7%	-15.5%	-34.6%	5.2%
COC(=O)c1ccc(CSc2ccc3nnc(-c4ccccn4)n3n2)o1	?	-2.3%	39.8µM*	-19.1%
Cc1cccc(NC(=O)c2ccccc2NC(=O)C2CCCCC2)c1C	-6.8%	-32.0%	12.6µM*	-11.8%
O=C(CCc1nnc(Cc2ccc(-c3ccccc3)cc2)o1)NCCc1cccnc1	9.6%	182.9%	-7.4%	1.3%
Cc1ccc(/C(O)=C2/C(=O)C(=O)N(CCN3CCOCC3)C2c2ccccn2)cc1 (configuration not stated)	2.8%	-2.2%	25.1µM*	?
SMILES	AmpC inh detg	AmpC no deterg	Sm TGR inh	FBPA Giardia inh
O=C(Cn1c(-c2cccs2)cc2cc(F)ccc21)NCCc1ccc(Cl)cc1	-6.8%	/	-0.7%	/
COc1ccc(C2=NO[C@@H]3C(=O)N(C4CCCCC4)C(=O)[C@H]23)cc1OC	-8.1%	-1.5%	-5.5%	-0.5%
CC1(C)NC(=O)N(CC(=O)OCC(=O)c2ccc(Cl)s2)C1=O	/	-18.9%	/	/
CCOc1ccc(C(=O)CC(Sc2ccc(C)cc2)C(=O)O)cc1 (configuration not stated)	-9.8%	-24.0%	3.16µM*	23.2%
COc1ccc(Cn2c(N)c(C(=O)NCc3ccco3)c3nc4ccccc4nc32)cc1	-0.3%	-1.1%	-35.7%	-22.9%
Cc1cccc(NC(=O)C(=O)NCCCc2ccccc2)c1	?	-22.3%	1.0%	2.0%
Cc1ccc(NNC(=O)c2ccc(Cl)cc2)nn1	-3.6%	-10.1%	-3.7%	?
O=C(CC(Sc1ccc(Br)cc1)C(=O)O)c1ccc(F)cc1 (configuration not stated)	-8.9%	-28.0%	0.631µM*	-3.5%
COc1cccc(C2C=C(c3ccc(OC)cc3OC)Nc3nnnn32)c1 (configuration not stated)	-15.7%	-16.9%	25.1µM*	-9.5%
CC(C)CC(=O)NC(C)C(c1cccs1)N1CCOCC1 (configuration not stated)	4.1%	-5.7%	1.1%	5.7%
